Target: PRPS1
Assay: pooled miR-30 sensor sort-seq; sequence = guide strand
Conditions: shRNA
Further: reference of the scale not given here.

Row | Sequence | sensor-assay potency score (higher = more potent)
1 | TAATATGATCTGCACCTGCTAC | -0.935
2 | TGATAATATGATCTGCACCTGC | -0.404
3 | TTTGCAACAAGCTTGGCTGAGA | -0.163
4 | TATCTTTCTTATCCTGCCGGGC | -0.757
5 | TACACTTTCACCAATTTCCACA | -0.758
6 | TATTGGTGACTACTACTGCCTC | -1.03
7 | TTATCTTTCTTATCCTGCCGGG | 0.175
8 | TCAGGTGAGACAATAGTGCAGT | 0.663
9 | TCACTCTCTTAGCTCCACCAGC | -0.945
10 | TTGTCATTGATTTCGCCACAAC | -1.49
11 | TAAATTGTCATTGATTTCGCCA | -0.0544
12 | TTGGTGACTACTACTGCCTCAA | -0.00628

Target: PRPS2
Assay: as above
Conditions: shRNA

Row | Sequence | sensor-assay potency score (higher = more potent)
13 | TTCTGGAAATAGCTGGTCCAGA | -1.31
14 | TTTCATTTTGTCCTCTTGCGGA | -0.379
15 | TGGTTGCTGAACTTCTTCGTGA | -1.01
16 | TTAGCATATACAAAGATCTGAT | -0.612
17 | TTCATTTTGTCCTCTTGCGGAA | -0.733
18 | TTGTCGTTAATTTCCCCGCAGC | -0.905
19 | TATTTATTCTGGAAATAGCTGG | -0.496
20 | TGTCCTTTTTATCTTGTCGGGC | -0.556
21 | ATGACCTGAATCTTGGTGCAGT | -0.901
